# Experimental data from a collection of fitness landscapes (doi:10.1016/j.celrep.2020.107928).
# The full ranking holds about 81,000 sequences; the median of “one-hybrid fitness for binding parS DNA” is about -0.17, and the highest 2% start at about 0.51. This excerpt belongs to a sample that is enriched for the highest values.
# B1: Caulobacter ParB omega fusion; a variant is named by its letters at X, in order, B8GW30 (parent)
# chain: MESVVVGEPGMSEGRRGLGRGLSALLGEVDAAPAQAPGEQLGGSREAPIEILQRNPDQPRRTFREEDLEDLSNSIREKGVLQPILVRPSPDTAGEYQIVAGERAWRAAQRAGLKTVPIMVRELDDLAVLEIGIIENVQRADLNVLEEALSYKVLMEKFERTQENIAQTIGKSXSHVANXMRLLXLPDEVQSYLVSGELTAXHARAIAAAADPVALAKQIIEGGLSVRETEALARKAPNLSAGKSKGGRPPRVKDTDTQALESDLSSVLGLDVSIDHRGSTGTLTITYATLEQLDDLCNRLTRGI
# Variants of: B1
# Assay: one-hybrid fitness for binding parS DNA (scaled: cognate 1, non-cognate 0); higher = stronger binding
# Settings: with parS DNA site
# Procedure, shortened: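 Values were rescaled so that cognate is 1 and non-cognate is 0. Each is a fitness, the log change in a variant's read ratio to wild type from Illumina reads of plasmids before and after selection, with three replicate libraries pooled and variants under 10 reads dropped. Selection of the Caulobacter ParB libraries, four specificity codons randomised, used E. coli USO with a HIS3 reporter, site 19 bp from the promoter, on M9-minus-histidine with 0.1 mM IPTG and 5 mM 3-AT for 48 hours at 37°C.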
row,Variant,one-hybrid fitness for binding parS DNA
1,QCQH,≤ 0.2
2,RTHH,≤ 0.2
3,RTHS,0.944
4,RTHD,≤ 0.2
5,RYAK,≤ 0.2
6,RYFQ,≤ 0.2
7,RYFK,≤ 0.2
8,RYFC,0.965
9,RYAM,0.267
10,RYAC,0.925
11,PLPR,≤ 0.2
12,RCYC,1
13,RPNC,≤ 0.2
14,RSNQ,≤ 0.2
15,RSYD,≤ 0.2
16,RENC,0.27
17,RCNC,0.941
18,RSYC,0.931
19,RPYC,≤ 0.2
20,RSYN,0.406
21,RDYC,≤ 0.2

row,Variant,one-hybrid fitness for binding parS DNA
1,RDNC,≤ 0.2
2,RSNC,0.957
3,KDHC,≤ 0.2
4,ISLY,≤ 0.2
5,LALC,≤ 0.2
6,LFYG,≤ 0.2
7,TPSE,≤ 0.2
8,GIAA,≤ 0.2
9,MCGR,≤ 0.2
10,RSDC,0.773
11,RPRC,≤ 0.2
12,REDC,≤ 0.2
13,RSDN,0.313
14,RCDC,0.877
15,RSRF,0.281
16,RDRC,≤ 0.2
17,RSDD,≤ 0.2
18,RCRC,0.863
19,RERC,0.334
20,RPDC,≤ 0.2
21,RSRC,0.932

row,Variant,one-hybrid fitness for binding parS DNA
1,AHPR,≤ 0.2
2,NQNV,≤ 0.2
3,QPDY,≤ 0.2
4,SCMC,≤ 0.2
5,LKGL,≤ 0.2
6,CAST,≤ 0.2
7,INPC,≤ 0.2
8,ETLI,≤ 0.2
9,FWGR,≤ 0.2
10,RHNH,≤ 0.2
11,RHNS,0.864
12,RHDS,0.967
13,RHDP,≤ 0.2
14,RHDH,≤ 0.2
15,RHND,≤ 0.2
16,SDHS,≤ 0.2
17,QQDM,≤ 0.2
18,MDNG,≤ 0.2
19,EESV,≤ 0.2
20,LGER,≤ 0.2
21,RQGL,≤ 0.2

row,Variant,one-hybrid fitness for binding parS DNA
1,RRTG,0.699
2,RCTG,1.02
3,RLTQ,≤ 0.2
4,RRTM,0.351
5,RETG,0.249
6,RPTG,≤ 0.2
7,RITG,0.997
8,RITP,≤ 0.2
9,RLTG,1.03
10,RITD,≤ 0.2
11,RLTD,≤ 0.2
12,RRTK,≤ 0.2
13,QTKN,≤ 0.2
14,DQEG,≤ 0.2
15,NHEC,≤ 0.2
16,QCPT,≤ 0.2
17,IMKR,≤ 0.2
18,GAMN,≤ 0.2
19,LESA,≤ 0.2
20,LGIT,≤ 0.2
21,SQRC,≤ 0.2
